This is an account of results in the supplement of paper PMC6555819.

This experiment has as its system FXR:RXRa (NR concentration 270 nM, RXRa partner concentration 90 nM). Kind of experiment: PBM binding z-score (relative to random genomic background probes); higher = stronger binding; sequences stand for … in GC…GCGATTGACAGCGTAGAATGAAGG
In short, it runs like this: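 Binding z-scores were set against random background probes. The data came from custom Agilent 4×180K protein-binding microarrays carrying double-stranded probes with 34-nt variable regions, incubated 1 h with ligand-free nuclear receptor dimers. Partner-specific antibodies detected binding, and scanned fluorescence was regression-normalized.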
The sequence TCTAGCAGGCCAGAGGGTCACACAAGAGGTACGG displayed a PBM binding z-score of 1.67.

The sequence AGTCAAAGTTCACTTGGTAACGTAAGATTCAGCT came in with a PBM binding z-score of 4.85.

In turn, CCGACTGGGGCAGAAAGGTTACCATGCCATCCGG had a PBM binding z-score of 0.204.

GCTCGGAGGACACGGTCAGAGCTTTGTCCGTAGA gave a PBM binding z-score of -0.337.

Regarding CCTATTAGTTGACCATAAGGTCAACCGAAGCTCG, the PBM binding z-score is 4.88.

On to AGTCAAAGCTCATCTAGGTAACGTAAGATATGCT, for which the PBM binding z-score was -0.387.

As to TCTAGTTGGTCACGAAGGTCACACACGACGGGTA, the PBM binding z-score worked out at 2.82.

In turn, TCAGATAGGTAATACAGGTGAAAGTCGGCATCTA yielded a PBM binding z-score of 0.862.

In the case of CAGCCTAGGTCGGGGCCAGTATAGGAGGAACGTT, the PBM binding z-score is -0.375.

Turning to CGAACTAGATCAAGGACAGTGAATCTCCGCACGC, the PBM binding z-score is -0.0387.

As for CGTCCAAGGTCAAGGTCAGCGAAAGAGACTCGAA, the PBM binding z-score was determined as 7.53.

CAGCCTAGGTCAAGGCCAGTATAGGAGGAACGTT displayed a PBM binding z-score of 3.62.

ATACCAAGGTGATCGTGAGGTGGTTGATACTAAC registered a PBM binding z-score of 0.375.

CAAACTAGGTCGCAGAGGTCAAAGTCCGTGCGTA came in with a PBM binding z-score of 5.75.

On to ATCTCTAAGTAAGACTCAGTTCAGTGAAGAACGC, for which the PBM binding z-score turned out to be 0.404.

For the sequence CGTCAAAGTTCAACTAAGGTAACGGAAAGCACGC, the PBM binding z-score stood at 6.73.

Sequence TCTTGTAGATTAAAGGTTAAGAAAGCCGAAGCCT showed a PBM binding z-score of 1.25.

As to TCGTATAGGTAAAGGTGAAAGTCGAACGATATGA, the PBM binding z-score worked out at 1.05.

On to CCTGCTAGGTCAATGGTCAACTAAAGCAGCTCGC, for which the PBM binding z-score turned out to be 3.09.

Sequence TCTCGGACGACACGAAGGTCAGAGCTTTCCAGAG had a PBM binding z-score of 1.58.

As for AAAGACAGGTGATGAAGGTAACTCAGGCTATCAT, the PBM binding z-score was -0.191.

In turn, TCTTGTAGTTCAGCAGGTTAAGAAAGCTGGCCAA showed a PBM binding z-score of 0.786.

Consider TAGAGTAGGTTAGTCGGGGCATTCAGCCAACATA, for which the PBM binding z-score amounted to 0.871.

CGTCCAAGGTCAGAGAGGTAAGTGAATGCCGAGT had a PBM binding z-score of 4.98.

Consider CCGACTGTGGCAAAGGTTACCATACTCAGTACGA, for which the PBM binding z-score was 0.857.

The sequence CAGCCGAGGTCAGGGCCAGTATAGGAGGAACGTT displayed a PBM binding z-score of 6.57.

Sequence CCAACTAGGTCAAGGTCAAAGTCGGTTTGTGCCA returned a PBM binding z-score of 6.64.

Regarding CCTAGCAGGCCCATCTGGGTCACTCAAGGCTTGA, the PBM binding z-score was determined as 0.338.

Sequence CATCAAAGTTCAACTAAGGTAACGTAAAGCACGC yielded a PBM binding z-score of 7.36.

In the case of ACTAGCTGGTCAGCTGAGGTCACACACAATTCGG, the PBM binding z-score came to 3.62.

TCTTGTAGATCAACAGGAGGTTGAGAAAGATCGA: the PBM binding z-score was -0.0264.

In the case of CTACCAAGGTGAACAAGGTCGTGGATTACTATTC, the PBM binding z-score came out at 1.7.

Consider ACTCGGAGGACAAAGGTCAGAGCTACGCCAGTGA, for which the PBM binding z-score amounted to 4.09.

Consider TCTTGTAGATCAATAGAGTTTAAGAAAGTGCGCT, for which the PBM binding z-score came to 0.426.

TAGCCCAGGTCATGCGGGCCAGTATAGTGTCGGC came in with a PBM binding z-score of 4.35.

With AGAACAAGGGCAATGAGTTGATAGCACGGGTGGC, the PBM binding z-score was determined as 0.13.

The sequence CCTACTGGGCCACGAAAGGTCATTGAATCAGTGA registered a PBM binding z-score of 3.69.

In turn, GCTTGTTGATCAAGGTTAAGAAAGACTAAGCTAA returned a PBM binding z-score of -0.091.

CCTACTGGGCCAAGGACATTGATCAGTCAAAGCA came in with a PBM binding z-score of -0.284.

AGAATGAGGTTATACCTAGATCAGGGAAGAAAGT: the PBM binding z-score worked out at 1.65.
